From PubChem BioAssay AID651724 (National Center for Advancing Translational Sciences (NCATS), 2012) come the findings set out here.

Molecules are shown by their SMILES. The campaign covered roughly 340,000 compounds. About 1,700 (0.5%) were called active. Not shown: some 2% with an inconclusive outcome. What follows is part of a selection rich in actives, with near analogues and random picks from the rest. Values without a mark were called inactive. Rule as the data show it: active = activity change below about -65%; inconclusive = mostly about -30% to -63%; inactive = weaker than that.
% is scaled to controls: 0 for no effect and ±100 for the full control effect.

This experiment has as its system CtBP / adenovirus E1A interaction (AlphaScreen). Put plainly: qHTS Assay for Inhibitors of the CtBP/E1A Interaction. The conditions noted are these: AlphaScreen GST-E1A/His-CtBP binding, 1536-well; active compounds read low. The source says: Carboxyl-terminal binding protein (CtBP) is a co-repressor for many transcription factors. […] Our studies have shown that CtBP is overexpressed in multiple human cancers, including lung, breast, and head and neck cancers. In particular, it is over-expressed in 50% of primary lung cancer and 90% of metastatic lesions. CtBP suppresses epithelial-specific genes as well as genes critical for apoptosis, providing the underlying molecular mechanism for its role in tumorigenesis. […] Based on the above data, we hypothesize that 1) CtBP suppresses the pro-apoptotic and epithelial genes, therefore overexpressed CtBP in human cancer cells increases EMT and cancer survival; 2) decreasing CtBP's function represents a targeted therapy for lung cancer and potentially multiple cancer types. As a co-repressor, CtBP binds to E1A and other transcription factors through a conserved peptide motif to carry out its action. Inhibiting this interaction using small molecules can potentially serve as effective cancer therapeutics.
To this end, we have developed a homogenous AlphaScreen assay targeting the CtBP/E1A interaction. We performed a large scale HTS of the Molecular Libraries Small Molecule Repository (MLSMR) to identify inhibitors of the CtBP/E1A interaction as potential anti-cancer therapeutics. Compounds identified can also be used as chemical probes to better understand the biological functions of CtBP.
NIH Chemical Genomics Center [NCGC]
NIH Molecular Libraries Probe Centers Network [MLPCN]
Assay Submitter (PI): Rui Zhao, University of Colorado Denver
The first step of the 5uL AlphaScreen assay is to dispense assay buffer (50 mM Tris, pH 8.0, 300 mM NaCl, 0.05% BSA, 0.02% Tween 20, 1 mM TCEP) into a Greiner 1536 white solid bottom microtiter plate (789175-F). Five microliters is added to Column 1, 4 uL is added to Column 2 and 3 uL is added to Columns 3 through 48. A 5X protein solution (125 nM GST-E1A protein + 125 nM His-tagged CtBP protein) is mixed and 1 uL is dispensed to Columns 3-48. Using a 1536 pintool, 23 nL of compound is transferred to the assay plate and the plate is incubated with a lid at 37 deg C in the dark for two hours. A solution of 5X AlphaScreen beads is mixed (50 ug/mL Glutathione linked donor beads + Nickel chelated acceptor beads) and 1 uL is dispensed to Columns 2-48. The assay plate is incubated for one hour, with a lid, at 37 deg C in the dark. The plate is read using a Perkin Elmer Envision using an AlphaScreen protocol.
In the case of `Cc1ccc(S(=O)(=O)n2oc(=O)c(C3CCCCC3)c2N)cc1`, the activity change is -69.5% (active).
Then `Cn1cc(Cl)c(C(=O)NNC(=S)Nc2cccc(Cl)c2)n1`, with -27.4%; and `Cc1ccccc1OCCC(=O)Nc1c(C)n(C)n(-c2ccccc2)c1=O`, with -0.0402%; and `Cc1ccccc1-c1csc(C(O)c2cccc(Cl)c2)n1` (stereo not given), with 3.42%.
The result for `O=Cc1cn(CCOc2ccc(F)cc2)c2ccccc12` reads 0%; that for `Cc1cccc(C)c1NC(=O)CN1CCN(c2ccc(F)cc2)CC1`, -4.18%.
The result for `CCCCN(C=O)c1c(CC)nc2c(OCCC3CCCCC3)cccn12` reads -11%; that for `Cc1ccc(S(=O)(=O)N2CCC(=O)N([C@H](COCc3ccccc3)C(C)C)CC2)cc1`, 3.58%.
For the compound `Cc1cc(=O)oc2c(C)c(OCC(=O)NCCN3CCOCC3)ccc12`, the activity change is 0.132%.
The result for `OC(c1ccccc1)c1nc(/C=C/c2ccc(C(F)(F)F)cc2)cs1` (stereo not given) reads 7.85%; that for `Cc1nnc(N/N=C/c2ccccn2)[nH]c1=O`, -90.3% (active).
The result for `Cc1ccc(S(=O)(=O)N2CCC(N3CCCCCC3)CC2)cc1` reads -10.9%; that for `Cc1nc2c(OCc3ccc(Cl)cc3)cccn2c1N(C)Cc1cccs1`, -7.51%; that for `COc1cccc(OCc2cc(/C=N/NC(=O)c3nc(Cl)c(Cl)c(N)c3Cl)ccc2OC)c1`, 7.69%.
Then `Cc1ncc(CO)c(/C=N/NC(=O)c2cccc(S(=O)(=O)N3CCCC3)c2)c1O`, with 0%; and `CCc1ccc(/C=N/NC(=O)c2nnn(-c3nonc3N)c2CN2CCc3ccccc32)cc1`, with -23.8%.
Consider `COCOc1cccc(CN2CCC(C)(Oc3ccc(SC)cc3)C2)c1` (stereo not given), for which the activity change is -22.6%.
The result for `S=C(NN=Cc1ccccn1)Nc1ccccn1` reads -73.6% (active); that for `O=C(CSc1nc2ccccc2o1)N1CCN(c2ccccc2)CC1`, -3.28%.
Take `Cc1ccc(S(=O)(=O)NC2CCCCCC2)cc1`: the activity change is 10.7%.
Consider `CNC(=O)C1CN(C(=O)c2cccc(S(=O)(=O)N3CCc4ccccc43)c2)c2ccccc2O1` (stereo not given), for which the activity change was -7.74%.
For the compound `O=c1ccc2c(-c3ccccc3S(=O)(=O)O)c3ccc(O)c(O)c3oc-2c1O`, the activity change was -78.5% (active).
Then `CCCOc1ccc(F)cc1-c1cc(C(=O)NCc2ccc(F)cc2)[nH]n1`, with 0%; and `CN[C@H]1C[C@H]2c3cc(Oc4ccccc4C)ccc3CCN2C(=O)[C@H]1[C@H](C)O`, with -12.1%; and `COc1cncc(-c2cnc3sc(NCCc4ccccn4)nn23)c1`, with -68.3% (active).
As for `CC(=NNC(=S)N1CCCCCC1)c1ccccn1`, the activity change was -89.7% (active).
The result for `OCc1ccc(OCCCOc2cccc3cccnc23)cc1` reads -7.66%.
`CCOc1ccc(-n2c(O)c(/C=N/Nc3nnc(C)c(=O)[nH]3)c3ccccc3c2=O)cc1`: the activity change was -92.9% (active).
Then `CCCCc1c(-c2ccc(Br)cc2)ncn1CCc1ccccc1OC`, with -11.3%; and `COc1ccc(C(=O)NCC(=O)N/N=C/c2cccnc2)cc1`, with 11.7%; and `COCOCCn1cc(CN2CCS(=O)(=O)N(Cc3ccc(-c4ccc(OC)cc4)cc3)C(CC(C)C)C2=O)nn1` (stereo not given), with -1.08%.
Then `CC(C)C[C@@H](COCc1ccc(Cl)cc1)N1CCN(C(=O)c2ccc(Cl)cc2Cl)CCC1=O`, with 0%; and `CCOC(=O)c1cc(-c2sc(NC(=O)c3ccccc3)nc2C)n(Cc2ccccc2)n1`, with 0.44%.
Then `CC(C)Sc1ncnc2c1cnn2-c1ccccc1`, with 0.575%.
For `CCOc1ccc(-n2c(O)c(/C=N/Nc3nc(C)cc(C)n3)c3ccccc3c2=O)cc1`, the activity change was -6.77%.
The result for `COc1ccc(NC(=O)CCNC(=O)Cn2cnc3sc4c(c3c2=O)CCCC4)cc1OC` reads 0.477%; that for `CCOC(=O)C=Cc1ccc(C(=O)OCC)[nH]1`, 1.94%.
Then `Cc1ccc(-c2cnc(C(O)c3cccc(C)c3C)[nH]2)cc1` (stereo not given), with -4.55%.
The result for `CC(C)(C)C(=O)CSc1nc2ccccc2o1` reads 11.1%; that for `C[C@H]1CN([C@@H](C)CO)S(=O)(=O)c2ccc(Br)cc2O[C@H]1CN(C)C(=O)c1cnccn1`, 0.784%; that for `Cc1ccc(S(=O)(=O)N2C[C@H]3n4c(=O)ccc(=O)n4C[C@H](OC(=O)NC4CCCC4)[C@@]3(O)C2)cc1`, 2.31%.
With `CCOC(=O)c1ccc(Nc2cc3ccccc3c(=O)[nH]2)cc1`, the activity change is 2.43%.
Then `CC(C)Nc1ncnc2c1ncn2[C@H]1CN(Cc2ccncc2)C[C@@H](CO)O1`, with 4.17%.
For `Cc1ccc(OCCOCCOc2ccc(Br)cc2/C=N\NC(=O)c2ccncc2)cc1`, the activity change is -10.2%.
The result for `Cc1ccc(Cn2c(C)c3cnn(CC(=O)NCc4ccccn4)c(=O)c3c2C)cc1` reads -24.7%.
Then `COc1ccc(C(C)(C)C)cc1NC(=O)CN(C)C1=NS(=O)(=O)c2ccccc21`, with 2.94%; and `CCOc1cccc(/C=N/NC(=S)NCCN2CCOCC2)c1O`, with -80.7% (active).
The result for `O=C(COC(=O)COc1cc(Cl)c(Cl)cc1Cl)NC1CC1` reads -0.684%.
For `O=S(=O)(Nc1ccc2nc(-c3ccco3)[nH]c2c1)c1ccccc1`, the activity change is -18.3%.
With `CCN(CC)CCCN=Cc1c(O)n(-c2ccc(C)cc2)c(=O)c2ccccc12`, the activity change is -3%.
Regarding `O=[N+]([O-])c1ccc2nc(-c3ccccn3)[nH]c2c1`, the activity change was -90.6% (active).
Then `CCOC(=O)N1CCN(C(=O)CSc2nc(=O)n3cccc(C)c3n2)CC1`, with -4.84%; and `Cc1nc2c(OCc3cccc(Cl)c3)cccn2c1N(C)CC1CC1`, with -6.06%; and `O=C(Nc1ccccc1)Oc1cccc2cccnc12`, with -90.3% (active).
As to `Cc1ccccc1C#CC1=CC(=O)CC(C)(C)C1`, the activity change was 5.53%.
`O=C(OCC(=O)N1CCCCCC1)c1cnc(Cl)c(Cl)c1`: the activity change is -78.7% (active).
In the case of `O=C(CSc1cccc2cccnc12)N/N=C/c1cccnc1`, the activity change was -93.9% (active).
Then `Cc1cc(Cl)ccc1-c1nc(NCCN(C)C)nc2ccsc12`, with -3.67%.
Then `CCCCN1C[C@H](c2ccc(Br)cc2)[C@@H](CC(=O)Nc2ccc(Br)cc2)C1=O`, with -4.21%; and `Cc1cccc(-n2cnc(C(=O)NNC(=S)Nc3ccccc3)c2)n1`, with -91.7% (active); and `Cc1ccc(NC(=O)/C(=C/c2ccc([N+](=O)[O-])cc2)NC(=O)c2ccccc2)cc1`, with 4.11%.
The result for `CCCCC(=O)NC(c1ccc(OC)c(OC)c1)c1ccc2cccnc2c1O` (stereo not given) reads -94.2% (active).
As to `COc1ccc(OCC(=O)Nc2ccc(NC(=O)c3ccco3)c(C)c2)cc1`, the activity change is -2.52%.
Then `O=C(COc1ccccc1F)NC1CC1`, with 8.72%.
The result for `COCCCNC(=O)c1cccc2c(-c3ccc(O)c(OC)c3)coc12` reads -18.4%; that for `COC(=O)C1=CN(c2c(C)cc(C)cc2C)C(N)=C(C#N)C1c1cccc(F)c1` (stereo not given), 3.08%; that for `COc1c(O)ccc2c1CN1CCc3cc4c(cc3C1C2)OCO4` (stereo not given), -66.6% (active).
For the compound `Cc1ccc(NC(=O)c2nc[nH]c2C(=O)N[C@@H](CCCCNC(=O)OC(C)(C)C)C(=O)OC(C)(C)C)cc1`, the activity change was -1.82%.
Then `O=C(Nc1ccc(Cl)cc1)C1Cc2c(-c3ccc4c(c3)OCO4)ccnc2O1` (stereo not given), with -5.12%; and `Cc1noc(C)c1-c1ccc(C(=O)NCc2ccncc2)c2occc12`, with -17.7%.
The result for `COCCNC(=O)CSc1nc(N)c(NC(=O)c2ccco2)c(=O)[nH]1` reads 12.4%.
Then `Cc1cccc(C)c1NC(=S)N1CCCCCC1`, with 3.43%; and `Cc1cccc(C)c1Cn1c(C)c(C(=O)NCc2cccc(Cl)c2)sc1=O`, with -20%.
Turning to `Cc1cc(C(=O)N/N=C/c2cc([N+](=O)[O-])cc(C)c2O)n[nH]1`, the activity change is -87.9% (active).
The result for `CCc1nc2c(OCc3ccc(C(=O)OC)cc3)cccn2c1N(C)C(=O)C(C)C` reads 0.85%; that for `Cc1ccc(C(=O)O)cc1NC(=O)c1ccc(Cn2nc(C)c(Cl)c2C)o1`, 0%.
The result for `C/C(CC(=O)Nc1ccc(N(C)C)cc1)=N\NC(=O)c1ccccc1F` reads -8.83%; that for `O=c1nc2s/c(=C\c3ccco3)c(=O)n2nc1Cc1ccccc1`, -81.2% (active).
Then `CCCCCNC(=O)C1C(=O)Nc2ccccc2C(=O)N1C(C)(C)C` (stereo not given), with -0.209%; and `CCOC(=O)[C@]12CCCC=C1N(Cc1ccc3c(c1)OCO3)C(=O)[C@H](CC(=O)NCc1cccs1)C2`, with -17.2%.
With `Cc1cc([N+](=O)[O-])ccc1NC1CCCC1`, the activity change is -0.0944%.
Then `CC1(C(=O)NS(=O)(=O)c2ccc(Cl)cc2)CCN1C(=O)CC1CCCC1` (stereo not given), with 2.24%.
Then `O=c1[nH]c(NCCO)nnc1Cc1ccc(Cl)cc1`, with 0.739%; and `Nc1nonc1-n1nnc(C(=O)N/N=C/c2ccccc2O)c1CN1CCCC1`, with -92.6% (active); and `O=C1[C@H]2[C@@H](c3ccc(C(F)(F)F)cc3)N[C@]3(CCCN(Cc4ccc(Cl)cc4)C3=O)[C@H]2C(=O)N1Cc1ccccc1`, with 5.38%.
The result for `FC(F)(F)c1ccccc1Cc1c(-c2ccccc2)nc2c3ccccc3ccn12` reads 6.14%.
`COc1cccc(CNc2nc(NCc3ccccc3OC)nc3ccsc23)c1`: the activity change was -7.75%.
The result for `CCOC(=O)c1nc(Nc2ccc(C(=O)OC)cc2)c2ccccc2n1` reads -86.6% (active).
The result for `Cc1cc(C(=O)N/N=C/c2ccccn2)c2ccccc2n1` reads -14.7%; that for `C/C(=N\NC(=O)c1ccoc1C)c1ccccc1O`, -25.9%.
